KDM4E inh – blocks human JMJD2E demethylase activity | JMJD2E catalytic domain, FDH-coupled NADH fluorescence (FDH is formaldehyde dehydrogenase) | B2RXH2 | Potency, µM (titrated, usually from 57.1 µM), inactives show top-dose activity change, negative = inhibition, usual class: inhibitors | hit rate 1.6% among 230,000; active means well fitted inhibition curve with a large enough effect, not every such curve was filed as active; inconclusive means small, poorly fitted or top-dose-only effect, or another doubt; inactive means no such curve, though single readings can be large or run the other way;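 further: potency means the concentration at half of the fitted maximal effect; 0% = wells with enzyme and -100% = buffer wells without enzyme; nearly all actives have a fitted effect of over 50% in size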
JMJD2A Tudor inh – JMJD2A Tudor domain (human) inhibition; O75164; AlphaScreen JMJD2A-Tudor / H3K4me3 peptide binding; Potency, µM (titrated, usually from 114 µM), without a hit: at the top dose activity change, negative = inhibition, usual class: inhibitors; hit rate 4.4% among 390,000; AID 504339; further: potency means the concentration at half of the fitted maximal effect; on the % scale 0 is the no-effect control and ±100 the full control effect; nearly all actives have a fitted effect of over 50% in size
PI5P4K alpha inh – PI5P4K alpha (human) kinase inhibition; hit rate 1.2% among 330,000; PI5P4Kalpha enzyme, ADP-Glo luminescence, 60 min; hits give low values; AID 652105; P48426; max response, %; active means max response of -50% or lower; inconclusive means between -30% and -50%; inactive means -30% or higher; further: value at the top dose of about 77 µM; on the % scale 0 is the no-effect control and ±100 the full control effect
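Luminescence from ADP-Glo served as readout of PI5P4Kalpha activity in a qHTS format. Reaction: enzyme, substrate, compound, ATP at 5 microM final, 60 min at RT.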
L3MBTL1 inh – blocks human L3MBTL1; Potency, µM (series often up to 57.1 µM), for the others: at the highest dose activity, negative = inhibition, hits mostly inhibitors; hit rate 0.66% among 230,000; AlphaScreen L3MBTL1–H3K9me1 peptide binding; Q9Y468; further: potency means the concentration at half of the fitted maximal effect; on the % scale 0 is the no-effect control and ±100 the full control effect; nearly all actives have a fitted effect of over 60% in size
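Displacement of a biotinylated histone H3(1-15) peptide monomethylated at Lys9 (75 nM) from L3MBTL1 (50 nM) was measured by AlphaScreen after a 30 min room-temperature compound incubation; cefsulodin titration served as intraplate control.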
BAZ2B inh – BAZ2B (human) inhibition; hit rate 4.4% among 360,000; Potency, µM (titrated, usually from 114 µM), for inactives: at the highest dose activity change, negative = inhibition, hits mostly inhibitors; AlphaScreen BAZ2B-H3K14Ac peptide displacement; further: potency means the concentration at half of the fitted maximal effect; on the % scale 0 is the no-effect control and ±100 the full control effect; nearly all actives have a fitted effect of over 60% in size
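AlphaScreen luminescence quantifies BAZ2B engagement of H3K14Ac peptide; the protein and biotinylated peptide are both at 50 nM final, buffer PBS pH 7.4 with 0.01% Tween-20, all steps at room temperature.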
HP1b chromo inh – HP1-beta chromodomain-methylated histone interaction inhibition; P83916; AlphaScreen HP1-beta / biotin-H3K9me3 peptide binding; Potency, µM (titrated, usually from 114 µM), without a hit: top-dose activity change, negative = inhibition, usual class: inhibitors; hit rate 0.56% among 390,000; AID 540317; further: potency means the concentration at half of the fitted maximal effect; nearly all actives have a fitted effect of over 70% in size
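HP1-beta protein (50 nM final) preincubated 30 min at room temperature with biotinylated H3(1-18)K9me3 peptide (50 nM) in PBS pH 7.4, 0.01% Tween-20, then compound added for 30 min. AlphaScreen streptavidin donor/nickel chelate acceptor beads (10 ug/mL final), 30 min dark, luminescence read.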
Active calls of the source: *; [ ] = remark or other dose. Only some compounds are listed: those with a hit (about 5.7% of all), similar ones and a draw of the others. Unless noted, the call rests on the fitted dose curve; in most records, active means well fitted inhibition curve with a large enough effect; inconclusive means small, poorly fitted or top-dose-only effect; inactive means no such curve, though single readings can be large or run the other way.

Results for Cc1cccc(OCCn2ccnc2)c1 ?
JMJD2A Tudor inh: 5%; PI5P4K alpha inh: 3; BAZ2B inh: -19%; HP1b chromo inh: 32%

How did O=c1cc2oc3cc(O)c(O)cc3c(-c3ccccc3[N+](=O)[O-])c-2cc1O do in these assays?
JMJD2A Tudor inh: 0.71µM*; PI5P4K alpha inh: -61*; BAZ2B inh: 1.1µM*; HP1b chromo inh: 0.79µM*

Results for COc1ccc(CC(=O)NNC(=O)COc2ccc(F)cc2)cc1S(=O)(=O)N1CCOCC1 ?
JMJD2A Tudor inh: -15%; PI5P4K alpha inh: -4; L3MBTL1 inh: 38%; HP1b chromo inh: 2%

What do the screens show for `CCCCc1ccc(NC(=S)Nc2ccc(Nc3ccc(OC)cc3)cc2)cc1`?
KDM4E inh: 1%; JMJD2A Tudor inh: 28µM*; PI5P4K alpha inh: 3; L3MBTL1 inh: inconclusive; BAZ2B inh: 14µM*; HP1b chromo inh: inconclusive

How did O=C(CSc1ccccn1)Nc1ccc2ccccc2c1 do in these assays?
KDM4E inh: -21%; L3MBTL1 inh: 7%; BAZ2B inh: 6%

Results for Cc1cccc(NNC(=S)Nc2c(C)cccc2C)c1 ?
JMJD2A Tudor inh: 14µM*; PI5P4K alpha inh: 2; BAZ2B inh: 14µM*; HP1b chromo inh: -6%[57 µM]

What do the screens show for `Cc1cc2c(s1)c1cnn(Cc3ccc(F)c(F)c3)c(=O)c1n2C`?
JMJD2A Tudor inh: -12%

Results for COc1cccc(C(=O)Nc2ccccc2-c2nnc(-c3ccc(C(C)(C)C)cc3)o2)c1 ?
JMJD2A Tudor inh: -3%; BAZ2B inh: -11%; HP1b chromo inh: 55%

What do the screens show for `CCCCCNC(=O)C(c1ccc(C(F)(F)F)cc1)n1c(=O)c(-c2ccco2)nc2ccccc21` (stereo unspecified)?
PI5P4K alpha inh: -60*

How did CSc1nc(=O)c2c(n1C)NC(=O)CC2c1cc(F)cc(F)c1 (stereo unspecified) do in these assays?
JMJD2A Tudor inh: -30%; BAZ2B inh: 0%; HP1b chromo inh: 48%

What do the screens show for `CN(C)S(=O)(=O)c1ccc2[nH]cc(/C=C/c3nc4ccccc4c(=O)n3-c3ccccc3)c2c1`?
KDM4E inh: inconclusive; JMJD2A Tudor inh: -5%; L3MBTL1 inh: -6%; BAZ2B inh: 2%; HP1b chromo inh: 13%

Results for C=CCn1c(O)c(C2=c3ccccc3=NC2=O)s/c1=N/c1nccs1 ?
KDM4E inh: -6%; JMJD2A Tudor inh: -24%; PI5P4K alpha inh: -15; BAZ2B inh: -33%; HP1b chromo inh: -1%

How did CN(C)S(=O)(=O)c1cc(NC(=O)CN2CCOCC2)ccc1Cl do in these assays?
KDM4E inh: 1%; JMJD2A Tudor inh: 14µM*; PI5P4K alpha inh: inconclusive; L3MBTL1 inh: 3%; BAZ2B inh: -5%; HP1b chromo inh: -1%

Results for CCCc1n[nH]c(=S)n1Cc1ccco1 ?
KDM4E inh: -4%; JMJD2A Tudor inh: 5µM*; PI5P4K alpha inh: -1; BAZ2B inh: 6%; HP1b chromo inh: 30%

How did C=CCNC(=O)/C(C#N)=C\c1cc(Cl)c(O)c(OCC)c1 do in these assays?
KDM4E inh: inconclusive; JMJD2A Tudor inh: -11%; PI5P4K alpha inh: -59*; L3MBTL1 inh: -6%; BAZ2B inh: -15%; HP1b chromo inh: 9%

How did CCc1ccc(-c2nc(CN3CCC(C(=O)NCCN(CC)c4ccccc4)CC3)c(C)o2)cc1 do in these assays?
KDM4E inh: 0%; JMJD2A Tudor inh: 50µM*; PI5P4K alpha inh: 1; L3MBTL1 inh: inconclusive; BAZ2B inh: inconclusive; HP1b chromo inh: inconclusive

How did Cn1c(N)c(C(=O)COC(=O)C2Cc3ccccc3CN2S(C)(=O)=O)c(=O)n(C)c1=O (stereo unspecified) do in these assays?
PI5P4K alpha inh: -61*

Results for Cc1ccc(C)c(NC(=S)NCc2ccc3[nH]c4c(c3c2)CCCC4)c1 ?
KDM4E inh: -6%; JMJD2A Tudor inh: 50µM*; PI5P4K alpha inh: 7; L3MBTL1 inh: -21%; BAZ2B inh: 32µM*; HP1b chromo inh: inconclusive

How did C=CCNCCCCOc1cccc(Br)c1 do in these assays?
KDM4E inh: inconclusive; JMJD2A Tudor inh: 0.71µM*; PI5P4K alpha inh: -12; L3MBTL1 inh: -22%; BAZ2B inh: 32µM*; HP1b chromo inh: inconclusive

What do the screens show for `COc1ccc(C2(C(=O)c3ccccc3)C(=O)c3ccccc3C2=O)cc1`?
KDM4E inh: -2%; JMJD2A Tudor inh: 35µM*; PI5P4K alpha inh: -1; L3MBTL1 inh: -17%; BAZ2B inh: 22µM*; HP1b chromo inh: inconclusive

What do the screens show for `C#CCOCCOCCOCCNc1nc(N2CCOCC2)nc(N2CCN(C(=O)CCCCCCCCCCNC(=O)[C@@H](CCC(=O)O)n3cc(CCCCCN)nn3)CC2)n1`?
JMJD2A Tudor inh: -28%; PI5P4K alpha inh: 1; L3MBTL1 inh: 5%; BAZ2B inh: -26%; HP1b chromo inh: 2%

What do the screens show for `O=C(O)c1cccc(-n2sc3ccccc3c2=O)c1`?
JMJD2A Tudor inh: 2.8µM*; PI5P4K alpha inh: -103*; L3MBTL1 inh: -5%; BAZ2B inh: 8.9µM*; HP1b chromo inh: 73%

Results for COc1ccccc1C(=O)Nc1nnc(SCC(=O)NC2CCCC2)s1 ?
JMJD2A Tudor inh: -7%; PI5P4K alpha inh: 2; BAZ2B inh: 12%; HP1b chromo inh: 21%

What do the screens show for `COc1ccc(C(=O)COC(=O)CN2C(=O)C3C4CCC(C4)C3C2=O)cc1` (stereo unspecified)?
JMJD2A Tudor inh: 50µM*; PI5P4K alpha inh: -12; BAZ2B inh: -1%; HP1b chromo inh: 8%

Results for CC1Cc2ccccc2N1S(=O)(=O)c1cccc(C(=O)N2CC(=O)Nc3ccccc32)c1 (stereo unspecified) ?
KDM4E inh: inconclusive; JMJD2A Tudor inh: -27%; PI5P4K alpha inh: -7; L3MBTL1 inh: -16%; BAZ2B inh: -1%; HP1b chromo inh: 16%

How did CC(C)(C)c1cn(-c2ccccc2)c(=S)[nH]1 do in these assays?
KDM4E inh: -7%; JMJD2A Tudor inh: 22µM*; PI5P4K alpha inh: -9; L3MBTL1 inh: -9%; BAZ2B inh: inconclusive; HP1b chromo inh: 13%

How did S=C(NCCCc1cnc[nH]1)NCCCN(CCc1ccccc1)c1ccc(Br)cn1 do in these assays?
JMJD2A Tudor inh: 56µM*; HP1b chromo inh: inconclusive

How did CCCCc1ccc(C2C(C#N)=C(N)SC(N)=C2C#N)s1 do in these assays?
KDM4E inh: -29%; L3MBTL1 inh: -13%; BAZ2B inh: 50µM*

Results for COc1ccc(CNC(=O)CSc2nc3ccsc3c(=O)n2Cc2ccccc2Cl)cc1 ?
JMJD2A Tudor inh: -10%; BAZ2B inh: 0%; HP1b chromo inh: 17%

Source: PubChem BioAssay
